Data taken from the supplement of paper PMC11732987, “Enantioselective OTUD7B fragment discovery through chemoproteomics screening and high-throughput optimisation” (Communications Chemistry, 2025).
Values without a mark were called inactive.

Experiments:
Assay in all cases: log2 ratio of Biotin-Ahx-Ub-VS probe labelling (fragment/DMSO); higher = less target engagement (more negative = stronger competition), active = hit call of the paper (q ≤ 0.05, log2 ratio ≤ -1)
Conditions in all cases: compound concentration: 200 uM; treatment time: 3 h
USP42 = molecular target: T1, USP42 (UniProt Q9H9J4)
T1 sequence (whole entry): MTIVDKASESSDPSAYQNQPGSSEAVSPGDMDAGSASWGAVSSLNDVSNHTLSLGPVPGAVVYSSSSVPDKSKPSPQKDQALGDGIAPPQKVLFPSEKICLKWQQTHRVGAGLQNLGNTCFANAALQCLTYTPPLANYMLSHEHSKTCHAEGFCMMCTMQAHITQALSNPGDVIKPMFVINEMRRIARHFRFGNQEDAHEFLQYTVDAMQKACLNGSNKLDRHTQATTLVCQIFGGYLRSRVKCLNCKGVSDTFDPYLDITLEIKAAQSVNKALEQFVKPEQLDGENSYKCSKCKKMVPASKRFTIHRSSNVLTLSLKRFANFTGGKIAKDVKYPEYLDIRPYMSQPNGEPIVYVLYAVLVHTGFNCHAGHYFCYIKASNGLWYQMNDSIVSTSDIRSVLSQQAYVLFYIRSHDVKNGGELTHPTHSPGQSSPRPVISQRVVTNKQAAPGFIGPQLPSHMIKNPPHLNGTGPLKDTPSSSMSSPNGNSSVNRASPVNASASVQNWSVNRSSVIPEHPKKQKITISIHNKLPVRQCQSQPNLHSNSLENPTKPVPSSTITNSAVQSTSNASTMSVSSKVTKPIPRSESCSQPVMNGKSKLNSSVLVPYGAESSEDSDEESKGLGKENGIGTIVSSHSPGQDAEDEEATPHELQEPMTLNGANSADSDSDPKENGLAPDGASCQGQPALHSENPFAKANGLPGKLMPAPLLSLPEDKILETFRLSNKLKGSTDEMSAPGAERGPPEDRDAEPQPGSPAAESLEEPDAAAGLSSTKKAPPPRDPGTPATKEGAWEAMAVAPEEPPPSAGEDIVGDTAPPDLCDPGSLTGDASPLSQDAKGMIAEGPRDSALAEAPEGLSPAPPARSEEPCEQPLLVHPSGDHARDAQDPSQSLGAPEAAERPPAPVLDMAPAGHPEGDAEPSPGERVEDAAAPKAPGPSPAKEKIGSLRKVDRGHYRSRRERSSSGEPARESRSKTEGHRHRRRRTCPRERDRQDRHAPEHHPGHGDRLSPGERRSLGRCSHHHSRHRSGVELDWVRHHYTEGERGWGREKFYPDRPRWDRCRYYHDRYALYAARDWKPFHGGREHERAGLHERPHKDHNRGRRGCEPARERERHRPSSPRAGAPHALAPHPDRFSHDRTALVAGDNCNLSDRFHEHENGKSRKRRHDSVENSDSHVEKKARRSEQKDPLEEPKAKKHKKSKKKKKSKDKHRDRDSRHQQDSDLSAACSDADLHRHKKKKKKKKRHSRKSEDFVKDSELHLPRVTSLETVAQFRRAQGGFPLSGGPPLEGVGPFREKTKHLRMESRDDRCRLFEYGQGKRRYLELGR
Summary of the method: (§1)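 Labelled DUBs from HEK293T lysate were NeutrAvidin-enriched, digested with LysC and trypsin, and run by diaPASEF LC-MS/MS. Before that, each 495 µg sample in Tris/CHAPS/IGEPAL buffer with protease inhibitors was treated in triplicate with fragment at 200 µM or vehicle for 3 h, then with Biotin-Ahx-Ub-VS at 0.5 µM final for 1 h. Values are average log2 ratios of fragment over vehicle by unpaired t-test, based on global-median-normalised Spectronaut label-free quantities from proteins with ≥2 unique peptides.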

USP46 = USP46 (UniProt P62068)
Sequence of USP46 (P62068 whole entry): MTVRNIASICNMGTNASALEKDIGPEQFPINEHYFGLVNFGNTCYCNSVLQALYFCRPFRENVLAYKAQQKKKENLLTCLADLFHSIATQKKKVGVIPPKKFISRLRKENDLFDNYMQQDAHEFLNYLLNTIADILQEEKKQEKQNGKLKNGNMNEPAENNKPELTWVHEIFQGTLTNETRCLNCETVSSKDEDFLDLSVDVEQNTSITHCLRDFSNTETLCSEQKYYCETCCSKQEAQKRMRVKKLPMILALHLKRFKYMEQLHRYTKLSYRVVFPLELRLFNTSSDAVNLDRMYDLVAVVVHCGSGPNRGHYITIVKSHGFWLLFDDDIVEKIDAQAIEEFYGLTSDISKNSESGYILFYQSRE
Summary of the method: as §1

USP47 = molecular target: T2, USP47 (UniProt Q96K76)
T2 sequence (whole entry): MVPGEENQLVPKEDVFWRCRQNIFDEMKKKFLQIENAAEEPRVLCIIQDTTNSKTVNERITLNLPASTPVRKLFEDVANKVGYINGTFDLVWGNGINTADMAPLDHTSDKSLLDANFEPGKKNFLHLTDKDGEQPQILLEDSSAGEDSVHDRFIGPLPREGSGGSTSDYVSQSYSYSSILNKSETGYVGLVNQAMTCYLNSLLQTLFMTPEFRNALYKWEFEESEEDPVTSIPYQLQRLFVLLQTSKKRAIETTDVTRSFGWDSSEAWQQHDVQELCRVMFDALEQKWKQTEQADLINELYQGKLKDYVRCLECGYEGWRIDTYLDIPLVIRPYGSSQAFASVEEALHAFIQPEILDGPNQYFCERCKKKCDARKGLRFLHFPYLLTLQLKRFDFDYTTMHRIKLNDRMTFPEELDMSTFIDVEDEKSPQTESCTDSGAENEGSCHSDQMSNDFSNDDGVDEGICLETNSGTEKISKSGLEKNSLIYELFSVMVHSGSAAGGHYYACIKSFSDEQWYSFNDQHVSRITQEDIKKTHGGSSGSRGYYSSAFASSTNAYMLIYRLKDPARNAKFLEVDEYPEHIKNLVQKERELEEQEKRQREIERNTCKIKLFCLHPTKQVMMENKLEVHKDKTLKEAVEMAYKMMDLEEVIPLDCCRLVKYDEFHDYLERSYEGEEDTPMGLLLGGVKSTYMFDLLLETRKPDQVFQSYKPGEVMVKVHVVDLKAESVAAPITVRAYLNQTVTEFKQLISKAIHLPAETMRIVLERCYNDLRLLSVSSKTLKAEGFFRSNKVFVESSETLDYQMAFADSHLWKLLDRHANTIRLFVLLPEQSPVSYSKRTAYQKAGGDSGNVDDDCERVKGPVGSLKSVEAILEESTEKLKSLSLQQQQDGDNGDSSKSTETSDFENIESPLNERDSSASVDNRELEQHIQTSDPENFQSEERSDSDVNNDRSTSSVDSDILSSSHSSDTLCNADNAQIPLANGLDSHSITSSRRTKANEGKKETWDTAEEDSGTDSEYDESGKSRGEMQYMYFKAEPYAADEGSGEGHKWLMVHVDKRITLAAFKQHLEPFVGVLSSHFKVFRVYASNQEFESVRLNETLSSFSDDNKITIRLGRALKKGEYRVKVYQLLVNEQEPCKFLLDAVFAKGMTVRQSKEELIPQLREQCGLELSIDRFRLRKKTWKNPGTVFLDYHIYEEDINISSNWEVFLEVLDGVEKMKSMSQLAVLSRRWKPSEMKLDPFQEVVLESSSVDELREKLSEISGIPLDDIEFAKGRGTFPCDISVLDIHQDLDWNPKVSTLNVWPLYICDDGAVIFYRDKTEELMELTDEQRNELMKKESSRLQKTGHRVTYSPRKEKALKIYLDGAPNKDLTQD
Summary of the method: as §1

USP48 = molecular target: T3, USP48 (UniProt Q86UV5)
T3 sequence (whole entry): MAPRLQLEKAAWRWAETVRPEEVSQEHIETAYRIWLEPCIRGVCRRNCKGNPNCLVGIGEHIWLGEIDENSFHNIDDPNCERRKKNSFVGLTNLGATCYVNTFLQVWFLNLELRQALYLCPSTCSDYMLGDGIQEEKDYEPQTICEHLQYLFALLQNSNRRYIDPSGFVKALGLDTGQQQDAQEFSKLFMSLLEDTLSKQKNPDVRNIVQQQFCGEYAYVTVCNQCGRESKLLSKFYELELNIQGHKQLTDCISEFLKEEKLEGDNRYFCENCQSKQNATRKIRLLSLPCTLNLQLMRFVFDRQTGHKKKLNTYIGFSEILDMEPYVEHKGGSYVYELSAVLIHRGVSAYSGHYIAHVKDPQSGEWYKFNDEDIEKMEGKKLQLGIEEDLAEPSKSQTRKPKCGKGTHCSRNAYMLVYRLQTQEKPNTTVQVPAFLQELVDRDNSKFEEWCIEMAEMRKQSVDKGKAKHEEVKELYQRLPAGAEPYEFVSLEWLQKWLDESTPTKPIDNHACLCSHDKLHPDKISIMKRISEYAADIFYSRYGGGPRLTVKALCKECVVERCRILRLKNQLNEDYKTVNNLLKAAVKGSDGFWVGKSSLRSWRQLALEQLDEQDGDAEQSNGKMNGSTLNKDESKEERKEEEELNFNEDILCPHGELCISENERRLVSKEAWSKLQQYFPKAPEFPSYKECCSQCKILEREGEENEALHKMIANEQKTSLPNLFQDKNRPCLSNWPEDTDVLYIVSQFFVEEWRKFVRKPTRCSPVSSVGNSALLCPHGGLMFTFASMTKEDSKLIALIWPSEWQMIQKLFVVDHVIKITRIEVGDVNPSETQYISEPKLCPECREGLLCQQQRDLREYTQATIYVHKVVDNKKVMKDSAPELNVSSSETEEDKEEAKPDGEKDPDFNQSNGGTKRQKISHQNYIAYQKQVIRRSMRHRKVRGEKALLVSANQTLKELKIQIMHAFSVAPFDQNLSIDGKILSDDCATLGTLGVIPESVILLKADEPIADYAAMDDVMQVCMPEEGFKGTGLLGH
Summary of the method: as §1

USP5 = molecular target: T4, USP5 (UniProt P45974)
T4 sequence (whole entry): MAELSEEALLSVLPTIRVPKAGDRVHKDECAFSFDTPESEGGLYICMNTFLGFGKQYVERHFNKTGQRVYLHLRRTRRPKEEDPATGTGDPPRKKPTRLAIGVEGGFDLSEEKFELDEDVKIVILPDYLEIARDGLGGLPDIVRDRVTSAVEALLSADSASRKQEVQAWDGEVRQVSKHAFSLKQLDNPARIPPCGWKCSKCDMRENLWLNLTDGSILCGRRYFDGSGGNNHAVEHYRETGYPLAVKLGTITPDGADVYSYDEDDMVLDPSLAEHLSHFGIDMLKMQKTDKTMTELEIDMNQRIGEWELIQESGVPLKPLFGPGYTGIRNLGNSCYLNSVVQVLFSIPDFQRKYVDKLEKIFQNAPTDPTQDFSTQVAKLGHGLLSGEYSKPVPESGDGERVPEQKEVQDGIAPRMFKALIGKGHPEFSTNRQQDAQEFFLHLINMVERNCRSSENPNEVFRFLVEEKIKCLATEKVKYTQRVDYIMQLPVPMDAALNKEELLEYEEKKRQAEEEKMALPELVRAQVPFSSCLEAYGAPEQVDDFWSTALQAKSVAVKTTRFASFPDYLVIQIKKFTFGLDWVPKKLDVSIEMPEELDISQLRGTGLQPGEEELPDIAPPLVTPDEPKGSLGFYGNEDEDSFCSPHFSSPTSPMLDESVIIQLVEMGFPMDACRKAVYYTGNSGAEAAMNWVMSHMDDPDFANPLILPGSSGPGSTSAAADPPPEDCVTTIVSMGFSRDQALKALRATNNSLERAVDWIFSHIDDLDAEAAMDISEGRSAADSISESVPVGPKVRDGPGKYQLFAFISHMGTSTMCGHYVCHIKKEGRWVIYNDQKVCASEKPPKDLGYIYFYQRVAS
Summary of the method: as §1

USP54 = USP54 (UniProt Q70EL1)
Summary of the method: as §1

USP7 = USP7 (UniProt Q93009)
Sequence of USP7 (Q93009 whole entry, looked up): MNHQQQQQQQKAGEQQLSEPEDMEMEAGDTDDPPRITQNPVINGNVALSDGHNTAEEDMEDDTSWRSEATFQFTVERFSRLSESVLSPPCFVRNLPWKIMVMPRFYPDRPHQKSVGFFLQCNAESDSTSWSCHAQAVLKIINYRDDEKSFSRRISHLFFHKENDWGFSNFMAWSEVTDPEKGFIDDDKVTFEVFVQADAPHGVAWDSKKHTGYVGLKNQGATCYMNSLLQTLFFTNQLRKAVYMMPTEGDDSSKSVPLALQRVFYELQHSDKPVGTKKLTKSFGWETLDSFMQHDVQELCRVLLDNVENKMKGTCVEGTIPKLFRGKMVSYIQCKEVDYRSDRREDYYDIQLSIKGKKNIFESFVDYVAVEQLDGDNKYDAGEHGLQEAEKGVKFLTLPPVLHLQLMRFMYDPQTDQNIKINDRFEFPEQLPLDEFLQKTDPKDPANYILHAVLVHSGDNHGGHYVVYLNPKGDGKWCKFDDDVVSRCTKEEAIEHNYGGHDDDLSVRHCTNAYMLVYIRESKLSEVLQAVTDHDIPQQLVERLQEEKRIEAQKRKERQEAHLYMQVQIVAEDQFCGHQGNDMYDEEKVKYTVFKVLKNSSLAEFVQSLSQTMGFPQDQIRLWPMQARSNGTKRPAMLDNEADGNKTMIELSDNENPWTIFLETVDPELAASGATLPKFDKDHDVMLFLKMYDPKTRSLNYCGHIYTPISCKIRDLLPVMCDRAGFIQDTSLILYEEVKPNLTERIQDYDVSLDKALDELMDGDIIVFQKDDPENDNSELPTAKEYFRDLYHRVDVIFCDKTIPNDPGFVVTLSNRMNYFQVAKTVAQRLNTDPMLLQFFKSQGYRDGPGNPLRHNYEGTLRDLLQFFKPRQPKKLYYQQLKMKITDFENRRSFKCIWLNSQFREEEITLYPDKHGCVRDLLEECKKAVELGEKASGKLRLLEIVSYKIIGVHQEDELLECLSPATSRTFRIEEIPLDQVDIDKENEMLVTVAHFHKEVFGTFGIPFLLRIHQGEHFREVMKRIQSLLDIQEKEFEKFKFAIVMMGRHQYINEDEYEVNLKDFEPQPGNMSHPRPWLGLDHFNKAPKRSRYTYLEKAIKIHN
Summary of the method: as §1

USP8 = molecular target: T5, USP8 (UniProt P40818)
T5 sequence (whole entry): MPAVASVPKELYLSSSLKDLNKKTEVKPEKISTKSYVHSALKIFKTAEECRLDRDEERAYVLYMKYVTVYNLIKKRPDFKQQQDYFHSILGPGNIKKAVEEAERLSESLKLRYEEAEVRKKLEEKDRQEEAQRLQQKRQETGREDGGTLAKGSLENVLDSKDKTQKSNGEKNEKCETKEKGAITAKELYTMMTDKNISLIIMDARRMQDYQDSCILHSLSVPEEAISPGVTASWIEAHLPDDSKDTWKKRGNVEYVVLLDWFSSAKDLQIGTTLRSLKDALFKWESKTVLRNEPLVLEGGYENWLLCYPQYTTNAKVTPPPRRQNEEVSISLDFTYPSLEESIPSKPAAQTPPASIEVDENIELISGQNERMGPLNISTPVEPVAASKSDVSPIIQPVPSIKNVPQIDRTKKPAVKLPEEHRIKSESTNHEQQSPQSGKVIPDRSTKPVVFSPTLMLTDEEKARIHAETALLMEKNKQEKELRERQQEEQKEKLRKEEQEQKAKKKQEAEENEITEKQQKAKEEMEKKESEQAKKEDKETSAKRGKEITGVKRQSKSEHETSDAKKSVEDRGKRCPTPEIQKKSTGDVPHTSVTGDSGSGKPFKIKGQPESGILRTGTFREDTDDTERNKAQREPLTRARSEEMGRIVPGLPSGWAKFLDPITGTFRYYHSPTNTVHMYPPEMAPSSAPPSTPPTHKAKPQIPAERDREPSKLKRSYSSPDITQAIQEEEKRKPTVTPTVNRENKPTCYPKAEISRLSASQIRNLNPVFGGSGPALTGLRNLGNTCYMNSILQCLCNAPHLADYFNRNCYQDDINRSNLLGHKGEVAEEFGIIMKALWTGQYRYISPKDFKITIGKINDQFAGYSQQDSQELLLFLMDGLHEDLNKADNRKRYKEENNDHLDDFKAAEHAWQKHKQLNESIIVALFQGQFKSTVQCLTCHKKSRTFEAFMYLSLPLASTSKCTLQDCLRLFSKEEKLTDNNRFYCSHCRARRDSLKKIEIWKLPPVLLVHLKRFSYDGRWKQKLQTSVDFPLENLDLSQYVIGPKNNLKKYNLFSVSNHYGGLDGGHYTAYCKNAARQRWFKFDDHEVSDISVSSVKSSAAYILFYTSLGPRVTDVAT
Summary of the method: as §1

USP9X = USP9X (UniProt Q93008)
Sequence of USP9X (Q93008 whole entry): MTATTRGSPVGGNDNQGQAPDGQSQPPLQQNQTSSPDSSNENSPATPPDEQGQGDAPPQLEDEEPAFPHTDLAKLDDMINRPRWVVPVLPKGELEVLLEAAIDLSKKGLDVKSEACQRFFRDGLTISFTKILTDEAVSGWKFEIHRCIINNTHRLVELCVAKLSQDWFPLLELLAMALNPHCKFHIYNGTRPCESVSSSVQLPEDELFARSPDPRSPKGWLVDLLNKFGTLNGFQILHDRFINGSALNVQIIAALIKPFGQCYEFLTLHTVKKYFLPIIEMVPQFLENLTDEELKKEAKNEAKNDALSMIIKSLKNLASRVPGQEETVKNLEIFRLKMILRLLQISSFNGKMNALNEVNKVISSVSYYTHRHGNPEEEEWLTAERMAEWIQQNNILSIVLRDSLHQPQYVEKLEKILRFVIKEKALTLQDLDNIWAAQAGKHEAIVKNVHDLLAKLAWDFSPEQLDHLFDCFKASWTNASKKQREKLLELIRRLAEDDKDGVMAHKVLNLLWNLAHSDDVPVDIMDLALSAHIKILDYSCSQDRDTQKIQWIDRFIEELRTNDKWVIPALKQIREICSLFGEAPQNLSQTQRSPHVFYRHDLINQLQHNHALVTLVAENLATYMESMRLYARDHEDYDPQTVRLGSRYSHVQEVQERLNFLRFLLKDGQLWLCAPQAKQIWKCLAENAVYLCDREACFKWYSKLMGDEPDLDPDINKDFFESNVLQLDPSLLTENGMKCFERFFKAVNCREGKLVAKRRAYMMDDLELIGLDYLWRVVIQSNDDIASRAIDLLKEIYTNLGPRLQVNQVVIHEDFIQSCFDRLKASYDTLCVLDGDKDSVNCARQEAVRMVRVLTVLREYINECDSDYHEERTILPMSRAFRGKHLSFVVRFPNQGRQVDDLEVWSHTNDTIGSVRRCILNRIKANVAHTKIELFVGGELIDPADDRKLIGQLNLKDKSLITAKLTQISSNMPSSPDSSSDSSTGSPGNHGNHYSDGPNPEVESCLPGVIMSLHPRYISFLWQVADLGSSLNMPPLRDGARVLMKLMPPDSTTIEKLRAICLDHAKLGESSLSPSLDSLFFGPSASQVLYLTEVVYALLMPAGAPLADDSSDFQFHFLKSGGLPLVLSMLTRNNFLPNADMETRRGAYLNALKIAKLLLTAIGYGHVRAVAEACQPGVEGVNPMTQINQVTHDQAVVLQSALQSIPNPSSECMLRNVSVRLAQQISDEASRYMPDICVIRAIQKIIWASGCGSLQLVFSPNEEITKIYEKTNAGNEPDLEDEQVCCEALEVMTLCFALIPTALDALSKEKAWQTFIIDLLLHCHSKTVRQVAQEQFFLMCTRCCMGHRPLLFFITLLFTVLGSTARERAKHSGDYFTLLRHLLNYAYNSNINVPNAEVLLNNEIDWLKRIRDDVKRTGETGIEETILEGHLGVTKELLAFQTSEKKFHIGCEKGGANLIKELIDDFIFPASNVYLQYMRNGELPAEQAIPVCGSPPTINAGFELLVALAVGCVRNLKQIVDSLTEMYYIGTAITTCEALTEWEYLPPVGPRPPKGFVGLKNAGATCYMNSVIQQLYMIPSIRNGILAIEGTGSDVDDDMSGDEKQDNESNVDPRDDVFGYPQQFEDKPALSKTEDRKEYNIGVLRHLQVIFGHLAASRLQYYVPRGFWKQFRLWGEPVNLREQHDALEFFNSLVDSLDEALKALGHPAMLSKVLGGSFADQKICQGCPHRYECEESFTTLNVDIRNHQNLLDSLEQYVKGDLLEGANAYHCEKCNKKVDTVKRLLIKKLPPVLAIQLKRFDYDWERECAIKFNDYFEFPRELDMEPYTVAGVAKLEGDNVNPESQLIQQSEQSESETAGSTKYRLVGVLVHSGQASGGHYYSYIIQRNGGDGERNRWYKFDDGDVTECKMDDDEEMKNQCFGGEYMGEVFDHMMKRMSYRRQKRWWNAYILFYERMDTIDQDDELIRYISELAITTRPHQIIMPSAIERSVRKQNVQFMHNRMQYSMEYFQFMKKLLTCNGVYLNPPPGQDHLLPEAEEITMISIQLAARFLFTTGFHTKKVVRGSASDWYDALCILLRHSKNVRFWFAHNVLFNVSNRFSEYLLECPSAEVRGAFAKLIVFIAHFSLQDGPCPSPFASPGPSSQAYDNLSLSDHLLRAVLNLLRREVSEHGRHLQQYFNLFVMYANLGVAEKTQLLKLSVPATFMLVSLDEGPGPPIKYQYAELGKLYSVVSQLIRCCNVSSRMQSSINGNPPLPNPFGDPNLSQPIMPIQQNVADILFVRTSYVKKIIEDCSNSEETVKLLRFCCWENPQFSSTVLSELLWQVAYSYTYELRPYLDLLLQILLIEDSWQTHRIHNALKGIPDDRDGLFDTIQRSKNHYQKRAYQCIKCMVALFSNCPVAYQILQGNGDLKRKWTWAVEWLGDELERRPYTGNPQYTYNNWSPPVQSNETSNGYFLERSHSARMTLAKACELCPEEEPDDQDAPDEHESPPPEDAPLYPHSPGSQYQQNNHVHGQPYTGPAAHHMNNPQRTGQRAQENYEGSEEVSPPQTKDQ
Summary of the method: as §1

UniProt O00487 = molecular target: UniProt O00487
Sequence of UniProt O00487 (O00487 whole entry): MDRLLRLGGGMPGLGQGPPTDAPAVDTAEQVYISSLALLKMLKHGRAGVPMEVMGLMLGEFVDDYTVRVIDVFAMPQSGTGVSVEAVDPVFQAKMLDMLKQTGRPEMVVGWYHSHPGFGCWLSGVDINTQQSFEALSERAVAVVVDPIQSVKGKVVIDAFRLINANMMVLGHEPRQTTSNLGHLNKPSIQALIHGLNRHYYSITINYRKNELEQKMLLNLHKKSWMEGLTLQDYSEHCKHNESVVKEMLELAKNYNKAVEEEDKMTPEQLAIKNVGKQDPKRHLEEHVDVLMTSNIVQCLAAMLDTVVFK
Summary of the method: as §1

SMILES | log2 ratio of Biotin-Ahx-Ub-VS probe labelling (USP42) | log2 ratio of Biotin-Ahx-Ub-VS probe labelling (USP46) | log2 ratio of Biotin-Ahx-Ub-VS probe labelling (USP47) | log2 ratio of Biotin-Ahx-Ub-VS probe labelling (USP48) | log2 ratio of Biotin-Ahx-Ub-VS probe labelling (USP5) | log2 ratio of Biotin-Ahx-Ub-VS probe labelling (USP54) | log2 ratio of Biotin-Ahx-Ub-VS probe labelling (USP7) | log2 ratio of Biotin-Ahx-Ub-VS probe labelling (USP8) | log2 ratio of Biotin-Ahx-Ub-VS probe labelling (USP9X) | log2 ratio of Biotin-Ahx-Ub-VS probe labelling (UniProt O00487)
O=C(CCl)N1CCC(=C(F)CO)C1 | 0.374 | 0.0599 | 0.0525 | 0.0406 | 0.108 | 0.0848 | 0.0769 | 0.0438 | 0.0939 | 0.129
Cl.Cn1ncc2c1CCCC2NC(=O)CCl (stereo not given) | 0.564 | -0.0969 | -1.12 (active) | -0.07 | -0.277 | 0.656 | -0.377 | 0.0774 | -0.000676 | -0.128
